Data as given in PubChem BioAssay.
The source made the active and inactive calls.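 The calls were made as follows, unless noted: active = compounds lowering colon cancer cell viability after pretreatment blocking the GSK3B kinase; inactive = the rest.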

Legend:
[1] = Wnt pathway potentiators raising nuclear beta-catenin – imaging, WNT3A-conditioned medium, mouse C2C12, NPC library, primary screen (AID 1117326; in the data active = nuclear beta-catenin stimulation mostly above about 4.2%, no sharp cut-off; inactive = mostly below about 10%; also: reference of the scale not given here); conditions: stronger effect = higher value
[2] = stimulators of insulin release from INS-1E, primary screen, cell-based, 5 mM glucose, NPC library (AID 1117329;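 active = compound raises insulin release from rat beta cells at 5 mM glucose, no numeric limit stated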; also: reference of the scale not given here); conditions: rat INS-1E insulin secretion, at 10 µM, stronger effect = higher value
[3] = growth inhibition of GSK3B-pretreated HCT116 cells – cell-based, CellTiter-Glo, 0.2 to 20 µM (AID 1117336); conditions: HCT116 viability after GSK3B inhibitor, at 20 µM, stronger effect = higher value
[4] = inhibition of endothelial tube formation, primary screen, imaging, VEGF stimulated, CD31 staining, tube area, NPC library (AID 1117340;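 active = compound that reduces growth-factor-driven endothelial tube area in a mixed cell culture, no cutoff stated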); conditions: VEGF-stimulated ADSC/ECFC co-culture, at 10 µM, stronger effect = higher value
[5] = GLP1 release stimulators, primary, NCI-H716, NPC library (AID 1117341;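 active = compound raises GLP1 secretion from the human gut endocrine cells, with no numeric limit stated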; also: reference of the scale not given here); conditions: NCI-H716 cells, at 10 µM, stronger effect = higher value
[6] = HCT116 colon cancer cell growth inhibition, primary screen, CellTiter-Glo luminescence, NPC library (AID 1117342;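 active = compounds that lower survival of HCT116 colon cancer cells in the luminescence readout, no numeric limit stated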); conditions: at 20 µM (top of the series)
[7] = reduced SW480 viability measured with CellTiter-Glo, NPC library, primary (AID 1117343;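 active = compounds that lower viability of the colon cancer cells in the luminescence readout, with no numeric limit stated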); conditions: CellTiter-Glo luminescence; at 20 µM (top of the series)
[8] = NPC library primary testing for decreased DLD-1 cell viability via CellTiter-Glo (AID 1117346;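 active = compounds that lower survival of DLD-1 colon cancer cells in the luminescence readout, no cutoff given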); conditions: DLD-1 viability, CellTiter-Glo luminescence; at 20 µM (top of the series)
[9] = target: 6-phosphogluconate dehydrogenase, decarboxylating (Homo sapiens) (UniProt P52209); test: inhibition of human phosphogluconate dehydrogenase – biochemical, recombinant enzyme, NADPH absorbance, primary screen (AID 1159550;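 active = at least 20% inhibition of 6-phosphogluconate dehydrogenase activity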); conditions: recombinant 6PGD, NADPH absorbance 341 nm; at 10 µM; stronger effect = higher value
Chain of 6-phosphogluconate dehydrogenase, decarboxylating (Homo sapiens) (P52209 whole entry, looked up): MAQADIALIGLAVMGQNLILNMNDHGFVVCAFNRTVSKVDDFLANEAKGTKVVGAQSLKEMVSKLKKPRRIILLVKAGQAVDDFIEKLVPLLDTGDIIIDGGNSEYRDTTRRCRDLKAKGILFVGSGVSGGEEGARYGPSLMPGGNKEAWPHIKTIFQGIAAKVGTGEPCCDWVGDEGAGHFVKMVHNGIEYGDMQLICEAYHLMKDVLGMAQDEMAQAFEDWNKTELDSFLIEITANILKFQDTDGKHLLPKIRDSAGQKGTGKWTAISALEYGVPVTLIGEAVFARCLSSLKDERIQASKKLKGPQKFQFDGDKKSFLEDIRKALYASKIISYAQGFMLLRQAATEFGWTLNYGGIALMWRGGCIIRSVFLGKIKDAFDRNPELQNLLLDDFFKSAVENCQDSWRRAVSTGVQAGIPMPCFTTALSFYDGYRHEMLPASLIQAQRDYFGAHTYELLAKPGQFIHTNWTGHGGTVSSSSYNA

COc1ccccc1OCC(O)CO (stereo not given)
inactive: nuclear beta-catenin stimulation ([1]; at 10 µM) 1.9% | insulin secretion stimulation [2] -0.3% | viability decrease [3] -2.1% | tube area decrease [4] -23.8% | GLP1 secretion stimulation [5] 1.3% | inhibition of viability [6] -1.2% | viability decrease (inhibition) [7] 17.6% | viability decrease (inhibition) [8] -4.85% | inhibition [9] 12.6%
0.9%: nuclear beta-catenin stimulation ([1]; stimulation, at 2 µM)

CC(=O)OCC(=O)[C@H]1CC[C@H]2[C@@H]3CCC4=CC(=O)CC[C@]4(C)[C@H]3CC[C@]12C
-0.5%: nuclear beta-catenin stimulation ([1]; stimulation, at 2 µM)
inactive: nuclear beta-catenin stimulation ([1]; at 10 µM) -1.4% | insulin secretion stimulation [2] 0.3% | viability decrease [3] 0.8% | tube area decrease [4] -2.5% | GLP1 secretion stimulation [5] -0.6% | inhibition of viability [6] 34.5% | viability decrease (inhibition) [7] 1.2% | viability decrease (inhibition) [8] -9.6% | inhibition [9] 2.51%

COc1cc(OC)cc(OC)c1
-0.8%: nuclear beta-catenin stimulation ([1]; stimulation, at 2 µM)
inactive: nuclear beta-catenin stimulation ([1]; at 10 µM) 1.2% | insulin secretion stimulation [2] 2.1% | viability decrease [3] -6.5% | tube area decrease [4] 7.3% | GLP1 secretion stimulation [5] -0.4% | inhibition of viability [6] -3.13% | viability decrease (inhibition) [7] -10.2% | viability decrease (inhibition) [8] -8.5% | inhibition [9] 14.4%

CCCCOc1ccc(C(=O)CCN2CCCCC2)cc1
-0.2%: nuclear beta-catenin stimulation ([1]; stimulation, at 2 µM)
inactive: nuclear beta-catenin stimulation ([1]; at 10 µM) 1.2% | insulin secretion stimulation [2] 2.3% | tube area decrease [4] 12.5% | GLP1 secretion stimulation [5] -0.1% | viability decrease (inhibition) [8] 31.3% | inhibition [9] 9.17%
active: viability decrease [3] 55.8% | inhibition of viability [6] 59.9% | viability decrease (inhibition) [7] 59.5%

CC1=C(C(=O)O)N2C(=O)[C@@H](NC(=O)[C@H](N)C3=CCC=CC3)[C@H]2SC1
inactive: nuclear beta-catenin stimulation ([1]; at 10 µM) -1.1% | insulin secretion stimulation [2] 0.35% | viability decrease [3] 47.6% | tube area decrease [4] 0.9% | GLP1 secretion stimulation [5] 1.6% | inhibition of viability [6] 44% | viability decrease (inhibition) [7] 34.9% | viability decrease (inhibition) [8] 16.5% | inhibition [9] 12.9%
-2.4%: nuclear beta-catenin stimulation ([1]; stimulation, at 2 µM)

Cc1cc(C2CCCCC2)n(O)c(=O)c1
inactive: insulin secretion stimulation [2] 0.4% | GLP1 secretion stimulation [5] -3.2% | inhibition [9] 1.68%
active: nuclear beta-catenin stimulation ([1]; at 10 µM) 64.4% | viability decrease [3] 49.9% | tube area decrease [4] 109% | inhibition of viability [6] 75.1% | viability decrease (inhibition) [7] 108% | viability decrease (inhibition) [8] 90.8%
14.3%: nuclear beta-catenin stimulation ([1]; stimulation, at 2 µM)

Nc1ccc(S(=O)(=O)Nc2nccs2)cc1
active: viability decrease (inhibition) [7] 52.4%
0%: nuclear beta-catenin stimulation ([1]; stimulation, at 2 µM)
inactive: nuclear beta-catenin stimulation ([1]; at 10 µM) 0% | insulin secretion stimulation [2] -1.1% | viability decrease [3] -5.95% | tube area decrease [4] 18.7% | GLP1 secretion stimulation [5] -3.5% | inhibition of viability [6] -3.5% | viability decrease (inhibition) [8] 12% | inhibition [9] 2.97%

Cc1ccc(C(C)C)cc2c(C)ccc1-2
0.2%: nuclear beta-catenin stimulation ([1]; stimulation, at 2 µM)
inactive: nuclear beta-catenin stimulation ([1]; at 10 µM) -1.2% | insulin secretion stimulation [2] -0.7% | viability decrease [3] -28.6% | tube area decrease [4] 15.5% | GLP1 secretion stimulation [5] -6.3% | inhibition of viability [6] 5.77% | viability decrease (inhibition) [7] -9.4% | viability decrease (inhibition) [8] -6.8% | inhibition [9] -19.1%

c1ccc(CN(CC2=NCCN2)c2ccccc2)cc1
2.4%: nuclear beta-catenin stimulation ([1]; stimulation, at 2 µM)
inactive: nuclear beta-catenin stimulation ([1]; at 10 µM) 3.4% | insulin secretion stimulation [2] 11.3% | viability decrease [3] -68.5% | tube area decrease [4] 23.2% | GLP1 secretion stimulation [5] -1.9% | inhibition of viability [6] 15.7% | viability decrease (inhibition) [7] 22% | viability decrease (inhibition) [8] 0.7% | inhibition [9] -4.52%

O=C1O[C@H](CO)[C@@H](O)[C@H](O)[C@H]1O
1%: nuclear beta-catenin stimulation ([1]; stimulation, at 2 µM)
inactive: nuclear beta-catenin stimulation ([1]; at 10 µM) -1.1% | insulin secretion stimulation [2] 1.8% | viability decrease [3] -0.7% | tube area decrease [4] -3.8% | GLP1 secretion stimulation [5] -2.6% | inhibition of viability [6] 14.6% | viability decrease (inhibition) [7] 31.1% | viability decrease (inhibition) [8] 20% | inhibition [9] -9.11%

CC1(C)S[C@@H]2[C@H](NC(=O)[C@H](N)c3ccccc3)C(=O)N2[C@H]1C(=O)O
inactive: nuclear beta-catenin stimulation ([1]; at 10 µM) -0.1% | insulin secretion stimulation [2] -0.2% | viability decrease [3] -19% | tube area decrease [4] 16.3% | GLP1 secretion stimulation [5] 1.2% | inhibition of viability [6] -2.8% | viability decrease (inhibition) [7] -8.7% | viability decrease (inhibition) [8] -9.6% | inhibition [9] 9.14%
-0.4%: nuclear beta-catenin stimulation ([1]; stimulation, at 2 µM)

CCCCCCCCCCCCCCCCCCOCC(O)CO (stereo not given)
inactive: nuclear beta-catenin stimulation ([1]; at 10 µM) 3.8% | insulin secretion stimulation [2] 1.3% | viability decrease [3] -5.2% | tube area decrease [4] 7.6% | inhibition of viability [6] -10.7% | viability decrease (inhibition) [7] 4.8% | viability decrease (inhibition) [8] -8.8% | inhibition [9] -2.18%
active: GLP1 secretion stimulation [5] 30.1%
2.8%: nuclear beta-catenin stimulation ([1]; stimulation, at 2 µM)

CC1CCc2cc(F)cc3c(=O)c(C(=O)O)cn1c23 (stereo not given)
-1.1%: nuclear beta-catenin stimulation ([1]; stimulation, at 2 µM)
inactive: nuclear beta-catenin stimulation ([1]; at 10 µM) 3.1% | insulin secretion stimulation [2] 1.1% | viability decrease [3] -105% | tube area decrease [4] 3.3% | GLP1 secretion stimulation [5] -1.9% | inhibition of viability [6] 19.6% | viability decrease (inhibition) [8] -6.7% | inhibition [9] 2.78%
active: viability decrease (inhibition) [7] 51.1%

C[C@]12CCC(=O)C=C1CC[C@@H]1[C@@H]2[C@@H](O)C[C@@]2(C)[C@H]1CC[C@]2(O)C(=O)COP(=O)(O)O
active: viability decrease (inhibition) [7] -5.9%
-0.1%: nuclear beta-catenin stimulation ([1]; stimulation, at 2 µM)
inactive: nuclear beta-catenin stimulation ([1]; at 10 µM) -0.6% | insulin secretion stimulation [2] 1.8% | viability decrease [3] -2.5% | tube area decrease [4] -8.4% | GLP1 secretion stimulation [5] -1% | inhibition of viability [6] -7.2% | viability decrease (inhibition) [8] -10.7% | inhibition [9] 7.31%

CCN(CCCc1ccccc1)CCCc1ccccc1
4.5%: nuclear beta-catenin stimulation ([1]; stimulation, at 2 µM)
inactive: nuclear beta-catenin stimulation ([1]; at 10 µM) 1% | insulin secretion stimulation [2] 7.3% | viability decrease [3] -119% | tube area decrease [4] 5.4% | GLP1 secretion stimulation [5] 2.7% | inhibition of viability [6] 41.4% | viability decrease (inhibition) [7] 44% | inhibition [9] 7.45%
active: viability decrease (inhibition) [8] 60.1%
